Among the data in PubChem BioAssay (EPA / NIEHS) are outcome and AC50 values, retold here.

Test [1] addresses Aryl hydrocarbon receptor (Homo sapiens) (UniProt P35869). Nature of the test: ATG_Ahr_CIS: Attagene CIS-FACTORIAL HepG2 Assay for human Aryl Hydrocarbon Receptor (Ahr) (AID 2282930; active = hit-call score of the fitted dose curve at least 0.9, where 1 is the maximum; inactive = score below 0.9). As to conditions: HepG2 AhR cis-factorial reporter transcription; actives raise or lower the signal. In outline: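 Following 24 h of chemical dosing, transfected HepG2 liver cells with cis-driven reporter units were lysed for RNA; reporter mRNA was quantified via RT-PCR and capillary electrophoresis, and responses fitted bidirectionally from DMSO.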

The nature of test [2]: ATG_AP_1_CIS: Attagene CIS-FACTORIAL HepG2 Assay for human Activator Protein 1 (AP-1) (AID 2282931; active = hit-call score of the fitted dose curve at least 0.9, where 1 is the maximum; inactive = score below 0.9). As to conditions: HepG2 Attagene cis-factorial AP-1 reporter mRNA; actives raise or lower the signal. The method, boiled down:
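We transfected HepG2 cells transiently with a set of cis-regulated reporter transcription units, dosed them for 24 h, and quantified reporter mRNA via RT-PCR and capillary electrophoresis, scoring gain or loss of signal relative to DMSO.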

Test [3] in a line: ATG_E_Box_CIS: Attagene CIS-FACTORIAL HepG2 Assay for human Enhancer Box (E-box) (AID 2282936; active = hit-call score of the fitted dose curve at least 0.9, where 1 is the maximum; inactive = score below 0.9). The conditions noted are these: HepG2 E-box cis-reporter transcription, actives raise or lower the signal. The method, boiled down:
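Endogenous transcription factor activity was sensed in human HepG2 liver cells through transfected cis-promoter reporter units. After 24 h of dosing, total RNA was reverse-transcribed and reporter cDNA resolved by capillary electrophoresis.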

Test [4] can be described thus: ATG_GRE_CIS: Attagene CIS-FACTORIAL HepG2 Assay for human Glucocorticoid Response Elements (GRE) (AID 2282947; active = hit-call score of the fitted dose curve at least 0.9, where 1 is the maximum; inactive = score below 0.9). As to conditions: HepG2 GRE cis-reporter, Attagene multiplex mRNA; actives raise or lower the signal. In outline: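 Cells (HepG2) bearing transfected cis-promoter reporter transcription units were treated with chemical for 24 hours. Reporter mRNA was measured via RT-PCR with capillary electrophoresis, and activity was fitted in both directions relative to DMSO.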

In test [5] the target is Hypoxia-inducible factor 1-alpha (Homo sapiens) (UniProt Q16665). Briefly: ATG_HIF1a_CIS: Attagene CIS-FACTORIAL HepG2 Assay for human Hypoxia Inducible Factor 1 (HIF1A) (AID 2282951; active = hit-call score of the fitted dose curve at least 0.9, where 1 is the maximum; inactive = score below 0.9). The conditions noted are these: HepG2 Attagene cis-factorial HIF1a reporter transcription; actives raise or lower the signal. The method, boiled down: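 Cis-element reporter constructs were transiently transfected into HepG2 cells, which were treated for 24 h; reporter RNA was reverse-transcribed, amplified, labelled and resolved by capillary electrophoresis.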
Chain of Hypoxia-inducible factor 1-alpha (Homo sapiens) (Q16665 whole entry, looked up): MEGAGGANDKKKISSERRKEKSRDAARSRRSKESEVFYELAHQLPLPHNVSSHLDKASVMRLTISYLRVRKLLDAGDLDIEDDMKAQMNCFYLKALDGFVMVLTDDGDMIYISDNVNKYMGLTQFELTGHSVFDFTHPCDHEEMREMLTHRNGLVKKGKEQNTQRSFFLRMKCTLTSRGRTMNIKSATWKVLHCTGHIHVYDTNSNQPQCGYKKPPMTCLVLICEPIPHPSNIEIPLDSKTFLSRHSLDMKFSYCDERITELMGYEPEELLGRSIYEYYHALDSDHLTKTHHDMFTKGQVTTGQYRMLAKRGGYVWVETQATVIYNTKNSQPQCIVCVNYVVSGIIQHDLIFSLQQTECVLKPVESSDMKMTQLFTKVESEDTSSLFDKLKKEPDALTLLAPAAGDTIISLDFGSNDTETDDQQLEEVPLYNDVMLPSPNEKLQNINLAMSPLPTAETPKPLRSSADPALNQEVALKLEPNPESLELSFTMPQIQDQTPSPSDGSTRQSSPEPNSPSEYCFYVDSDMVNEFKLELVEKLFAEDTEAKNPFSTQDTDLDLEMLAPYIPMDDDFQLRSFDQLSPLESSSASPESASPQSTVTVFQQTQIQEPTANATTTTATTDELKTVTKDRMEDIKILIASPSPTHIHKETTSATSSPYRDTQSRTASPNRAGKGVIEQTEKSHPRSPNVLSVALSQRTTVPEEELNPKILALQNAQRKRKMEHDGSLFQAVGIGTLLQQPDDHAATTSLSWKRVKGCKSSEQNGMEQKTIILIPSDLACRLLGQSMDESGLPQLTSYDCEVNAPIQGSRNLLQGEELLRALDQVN

The nature of test [6]: ATG_PBREM_CIS: Attagene CIS-FACTORIAL HepG2 Assay for human Phenobarbital-responsive Enhancer Module (PBREM) (AID 2282955; active = hit-call score of the fitted dose curve at least 0.9, where 1 is the maximum; inactive = score below 0.9). As to conditions: HepG2 PBREM cis-reporter, Attagene multiplexed transcription; actives raise or lower the signal. The method, boiled down: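 Multiplexed cis-reporter readout in human hepatoma HepG2 cells; PBREM-regulated transcript quantified after 24 h exposure by fluorescent RT-PCR fragment analysis. Signal changes up or down fitted relative to DMSO.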

Test [7] in a line: ATG_M_19_TRANS: Attagene TRANS-FACTORIAL HepG2 Assay for M19 Transcription Factor (Internal Marker) (AID 2282974). The conditions noted are these: HepG2 Attagene TRANS-FACTORIAL M19 internal marker reporter. In outline: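 Multiplexed TRANS format: HepG2 liver cells bearing transient GAL4-UAS reporter units, chemical treatment 24 h, reporter transcripts quantified by RT-PCR plus capillary electrophoresis. DMSO defines baseline.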

Test [8] in a line: ATG_M_32_TRANS: Attagene TRANS-FACTORIAL HepG2 Assay for M32 Transcription Factor (Internal Marker) (AID 2282984).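 Also: transcript level of a background control reporter unit measured by RT-PCR and capillary electrophoresis.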 The conditions noted are these: HepG2 Attagene TRANS M32 internal marker reporter. The method, boiled down:
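After 24 h dosing of transfected HepG2 cells, total RNA was reverse-transcribed, reporter sequences PCR-amplified, 6-FAM labelled by primer extension and HpaI-digested before capillary electrophoresis. Signal increase over DMSO was fitted.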

The nature of test [9]: ATG_NFI_CIS: Attagene CIS-FACTORIAL HepG2 Assay for human Nuclear Factor I (NFI) (AID 2282989; active = hit-call score of the fitted dose curve at least 0.9, where 1 is the maximum; inactive = score below 0.9). The conditions noted are these: HepG2 cis-regulatory reporter, NFI response element transcription; actives raise or lower the signal. In outline: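 Read-out: reporter mRNA via RT-PCR plus capillary electrophoresis with fluorescence detection. Transiently transfected HepG2 (endogenous TF activity on cis promoters), 24 h compound exposure; gain or loss of signal fitted against DMSO.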

Test [10] deals with Peroxisome proliferator-activated receptor gamma (Homo sapiens) (UniProt P37231). Nature of the test: ATG_PPARg_TRANS: Attagene TRANS-FACTORIAL HepG2 Assay for human Peroxisome Proliferator-activated Receptor-gamma (PPARg) (AID 2283007). The method, boiled down: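 Chimeric NR-Gal4 transactivation is measured in transiently transfected HepG2 cells by reporter mRNA induction at 24 h. Detection uses RT-PCR with fluorescent labelling and capillary electrophoresis; DMSO defines baseline.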
Chain of Peroxisome proliferator-activated receptor gamma (Homo sapiens) (P37231 whole entry, looked up, the tested form may be a part): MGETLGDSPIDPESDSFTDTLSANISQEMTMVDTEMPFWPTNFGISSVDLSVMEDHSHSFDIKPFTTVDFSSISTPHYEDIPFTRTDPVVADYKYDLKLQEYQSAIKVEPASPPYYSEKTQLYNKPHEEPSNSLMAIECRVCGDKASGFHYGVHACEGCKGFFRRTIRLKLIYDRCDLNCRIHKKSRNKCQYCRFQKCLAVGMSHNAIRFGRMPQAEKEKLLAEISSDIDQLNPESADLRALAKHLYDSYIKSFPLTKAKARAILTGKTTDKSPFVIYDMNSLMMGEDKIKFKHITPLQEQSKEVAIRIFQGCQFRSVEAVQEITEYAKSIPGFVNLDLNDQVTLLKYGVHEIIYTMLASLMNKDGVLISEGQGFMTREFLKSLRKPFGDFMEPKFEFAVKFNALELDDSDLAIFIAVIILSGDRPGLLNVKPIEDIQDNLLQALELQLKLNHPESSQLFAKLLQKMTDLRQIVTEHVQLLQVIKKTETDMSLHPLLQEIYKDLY

Test [11] has as its target Retinoic acid receptor RXR-alpha (Homo sapiens) (UniProt P19793). Nature of the test: ATG_RXRa_TRANS: Attagene TRANS-FACTORIAL HepG2 Assay for human Retinoid X Receptor alpha (RXRa) (AID 2283012). In outline: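 Measures exogenous chimeric NR-GAL4 activity in transfected HepG2 liver cells after 24 h of dosing. Induced reporter mRNA was detected by RT-PCR with capillary electrophoresis, and gain of signal was analysed against DMSO.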

Test [12] has as its target Cellular tumor antigen p53 (Homo sapiens) (UniProt P04637). Nature of the test: TOX21_p53_BLA_p2_ratio: Tox21 HCT-116 p53 Agonism Beta-lactamase Assay, Ratio, Phase 2 (AID 2283592). In outline: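 Plated HCT116 p53-bla cells (4000/well) received compound after 5 h, then 16 h at 37C/5% CO2. CCF4-AM added, 2 h RT. Ratio of 460 to 530 nm emission taken as the p53 reporter signal.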

The target is the same in test [13]. Briefly: TOX21_p53_BLA_p5_ratio: Tox21 HCT-116 p53 Agonism Beta-lactamase Assay, Ratio, Phase 5 (AID 2283599). The method, boiled down: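 HCT-116 cells carrying a p53-inducible beta-lactamase reporter were seeded at 4000 cells/well and dosed after 5 h with compound in DMSO (217-fold dilution). After 16 h at 37C, CCF4-AM substrate was added for 2 h, and the 460/530 nm emission ratio was scored as gain-of-signal versus DMSO.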

Test [14] can be described thus: TOX21_p53_BLA_p5_viability: Viability Assessment in the Tox21 HCT-116 p53 Agonism Beta-lactamase Assay, Phase 5 (AID 2283600). The method, boiled down: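 Workflow: seed 4000 cells per well, wait 5 h, add compounds (DMSO, 217-fold dilution), incubate 16 h, load CCF4-AM 2 h, add CellTiter-Glo, read luminescence after 30 min.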
The target in test [15] is Cellular tumor antigen p53 (Homo sapiens) (UniProt P04637). Briefly: TOX21_p53_BLA_p4_ratio: Tox21 HCT-116 p53 Agonism Beta-lactamase Assay, Ratio, Phase 4 (AID 2283601). In outline:
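HCT116 cells carrying an inducible beta-lactamase reporter were plated at 4000 cells/well, rested 5 h, then exposed to compounds in DMSO (217-fold dilution) for 16 h at 37C. CCF4-AM substrate was loaded 2 h at room temperature; 460/530 nm emission ratio scored gain-of-signal versus DMSO.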

A short description of test [16]: ACEA_ER_AUC_viability: ACEA Biosciences xCELLigence Real-Time Cell Analysis on Estrogen Receptor Agonism for Viability (AID 2283782).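 Also: hit means loss of impedance signal meaning reduced cell growth or viability.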 In outline: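 Continuous-exposure impedance cell analysis uses T-47D cells in charcoal-stripped serum, eight 1:4 dilutions topping at 100 uM final, biological duplicate. Area under the growth curve at 80 h is fitted against DMSO baseline.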

Test [17] in a line: ATG_M_61_CIS: Attagene CIS-FACTORIAL HepG2 Assay for M61 Transcription Factor (Internal Marker) (AID 2282937; active = hit-call score of the fitted dose curve at least 0.9, where 1 is the maximum; inactive = score below 0.9). As to conditions: HepG2 Attagene CIS-FACTORIAL M61 internal marker reporter; actives raise or lower the signal. The method, boiled down:
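Multiplexed reporter mRNA assay, HepG2 human hepatoma cells, 24 h treatment. Signal: FAM-labelled, HpaI-digested RT-PCR fragments by CE. Fit: bidirectional, baseline DMSO.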

The nature of test [18]: ATG_PPRE_CIS: Attagene CIS-FACTORIAL HepG2 Assay for human Peroxisome Proliferator-activated Response Element (PPRE) (AID 2282958; active = hit-call score of the fitted dose curve at least 0.9, where 1 is the maximum; inactive = score below 0.9). The conditions noted are these: HepG2 PPRE cis-element reporter, Attagene transcription factor profiling; actives raise or lower the signal. The method, boiled down:
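DMSO served as negative control and baseline for bidirectional curve fitting. Signal came from PPRE-regulated reporter mRNA in HepG2 cells, measured 24 h post-dosing by RT-PCR, 6-FAM primer extension and capillary electrophoresis.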

A short description of test [19]: ATG_M_06_TRANS: Attagene TRANS-FACTORIAL HepG2 Assay for M06 Transcription Factor (Internal Marker) (AID 2282983).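 Also: reporter transcript level by RT-PCR then capillary electrophoresis fluorescence.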 The conditions noted are these: HepG2 Attagene TRANS M06 internal marker reporter. In outline:
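Background control endpoint: reporter mRNA from transiently transfected HepG2 after 24 h dosing, detected by RT-PCR with capillary electrophoresis fluorescence. Analysed for gain versus DMSO.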

Test [20] deals with human Retinoid X Receptor beta (RXRb), RXRB (gene 6257) (UniProt P28702). Briefly: ATG_RXRb_TRANS: Attagene TRANS-FACTORIAL HepG2 Assay for human Retinoid X Receptor beta (RXRb) (AID 2283013). The method, boiled down:
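Chimeric receptor-Gal4 activity was assessed in transiently transfected human HepG2 cells after 24 h exposure. Transcripts from GAL4-UAS reporters were quantified by fluorescent RT-PCR and capillary electrophoresis, with DMSO as negative control and baseline.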

Records with an inconclusive call do not appear. Some compounds were tested as several samples or in several runs, with calls that do not always agree. The source made the active and inactive calls. The calls were made as follows, unless noted: active = hit-call score of the fitted dose curve at least 0.9, where 1 is the maximum; inconclusive = response in the unintended direction; inactive = score below 0.9.

Chain of Retinoic acid receptor RXR-alpha (Homo sapiens) (P19793 whole entry, looked up, the tested form may be a part): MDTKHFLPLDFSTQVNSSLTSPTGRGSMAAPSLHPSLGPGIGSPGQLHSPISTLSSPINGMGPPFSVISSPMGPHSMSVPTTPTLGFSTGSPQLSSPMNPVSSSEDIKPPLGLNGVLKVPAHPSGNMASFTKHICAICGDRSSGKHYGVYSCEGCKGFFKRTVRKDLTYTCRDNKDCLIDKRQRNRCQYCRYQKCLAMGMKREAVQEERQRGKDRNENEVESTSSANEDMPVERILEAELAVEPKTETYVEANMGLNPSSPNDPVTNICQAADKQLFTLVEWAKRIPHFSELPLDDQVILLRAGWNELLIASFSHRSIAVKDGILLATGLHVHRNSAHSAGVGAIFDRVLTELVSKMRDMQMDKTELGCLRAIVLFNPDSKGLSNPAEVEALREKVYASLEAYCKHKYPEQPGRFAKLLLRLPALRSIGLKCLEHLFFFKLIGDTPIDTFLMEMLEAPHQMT
Chain of Cellular tumor antigen p53 (Homo sapiens) (P04637 whole entry, looked up): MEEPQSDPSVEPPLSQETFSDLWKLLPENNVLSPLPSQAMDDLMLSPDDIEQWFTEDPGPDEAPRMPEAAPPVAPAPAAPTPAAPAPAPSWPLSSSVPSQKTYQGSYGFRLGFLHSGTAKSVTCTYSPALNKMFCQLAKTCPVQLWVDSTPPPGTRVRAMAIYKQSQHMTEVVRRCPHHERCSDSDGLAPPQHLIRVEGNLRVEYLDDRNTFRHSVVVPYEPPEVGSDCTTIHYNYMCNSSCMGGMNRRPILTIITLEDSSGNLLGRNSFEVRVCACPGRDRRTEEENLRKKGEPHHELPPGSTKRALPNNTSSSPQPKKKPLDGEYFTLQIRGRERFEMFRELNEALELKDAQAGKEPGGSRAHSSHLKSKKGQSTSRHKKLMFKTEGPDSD
Chain of Aryl hydrocarbon receptor (Homo sapiens) (P35869 whole entry, looked up): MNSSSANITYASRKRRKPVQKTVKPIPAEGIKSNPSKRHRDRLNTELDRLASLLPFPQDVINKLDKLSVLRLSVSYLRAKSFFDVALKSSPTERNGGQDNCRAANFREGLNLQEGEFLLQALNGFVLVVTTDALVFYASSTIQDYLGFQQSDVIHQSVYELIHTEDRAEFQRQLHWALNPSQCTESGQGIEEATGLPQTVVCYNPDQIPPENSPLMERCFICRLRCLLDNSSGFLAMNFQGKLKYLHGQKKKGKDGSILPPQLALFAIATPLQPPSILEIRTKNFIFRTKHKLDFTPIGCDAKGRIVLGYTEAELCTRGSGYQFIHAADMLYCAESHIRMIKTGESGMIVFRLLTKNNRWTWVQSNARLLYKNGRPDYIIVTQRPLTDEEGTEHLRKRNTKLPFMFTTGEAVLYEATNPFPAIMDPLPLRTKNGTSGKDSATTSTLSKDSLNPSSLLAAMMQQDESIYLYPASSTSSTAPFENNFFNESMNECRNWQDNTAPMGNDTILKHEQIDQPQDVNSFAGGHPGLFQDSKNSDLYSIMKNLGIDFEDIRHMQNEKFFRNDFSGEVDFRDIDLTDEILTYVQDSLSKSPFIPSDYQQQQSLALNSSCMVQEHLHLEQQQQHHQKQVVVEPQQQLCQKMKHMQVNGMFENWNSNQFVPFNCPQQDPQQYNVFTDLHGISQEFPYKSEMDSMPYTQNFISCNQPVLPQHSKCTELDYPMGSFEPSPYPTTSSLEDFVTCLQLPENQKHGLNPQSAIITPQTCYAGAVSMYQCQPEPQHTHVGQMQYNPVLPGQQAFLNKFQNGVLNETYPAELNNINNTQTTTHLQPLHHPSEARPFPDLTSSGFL
Chain of human Retinoid X Receptor beta (RXRb), RXRB (gene 6257) (P28702 whole entry, looked up, the tested form may be a part): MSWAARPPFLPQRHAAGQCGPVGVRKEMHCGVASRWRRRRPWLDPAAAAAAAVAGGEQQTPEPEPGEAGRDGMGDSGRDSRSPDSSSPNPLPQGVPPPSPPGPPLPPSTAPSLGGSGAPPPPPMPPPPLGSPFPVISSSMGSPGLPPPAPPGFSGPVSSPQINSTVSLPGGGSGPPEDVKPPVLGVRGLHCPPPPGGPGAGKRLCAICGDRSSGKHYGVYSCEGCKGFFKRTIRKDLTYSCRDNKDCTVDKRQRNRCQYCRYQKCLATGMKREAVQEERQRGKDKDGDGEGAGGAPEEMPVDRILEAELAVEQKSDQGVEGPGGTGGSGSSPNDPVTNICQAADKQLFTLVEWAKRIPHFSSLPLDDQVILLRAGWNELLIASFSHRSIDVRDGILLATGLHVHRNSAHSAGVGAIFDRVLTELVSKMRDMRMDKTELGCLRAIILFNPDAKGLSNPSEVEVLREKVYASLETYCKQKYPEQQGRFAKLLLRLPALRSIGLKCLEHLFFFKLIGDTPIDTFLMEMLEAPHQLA

What is called AC50 is the midpoint of the concentration-response curve, whichever way the signal moves. Take `CCOC(=O)C1OC1(C)c1ccccc1` (stereo unspecified): the compound was classed as inactive in test [1], in test [2], in test [3], in [4], in [5] and in test [6]. The call in [7], in [8], in test [9], in test [11], in test [12] and in [13] was inactive. The call in [14], in [15] and in test [16] was inactive. The AC50 in [10] is 100 µM (active).

Turning to `C[N+](C)(C)CC(=O)O`, the compound was called inactive in test [1], in test [3], in test [17], in [18], in test [7] and in test [8]. The call in [9] and in test [11] was inactive. Also, the AC50 in test [16] is 25.6 µM (active).

Consider `O=S(=O)(O)OOS(=O)(=O)O`, for which the compound was classed as inactive in test [1], in test [2], in [17], in test [5], in test [18] and in [7]. Also, the result in [19], in [8], in [10], in test [20] and in [16] was inactive.

On to `CC(C)C(=O)Cl`, for which the compound was called inactive in test [1], in test [17], in test [4], in test [18], in [7] and in test [8]. Besides, the compound was called inactive in test [11], in test [20] and in test [16].

On to `C=CC(=O)OCCCCOC(=O)C=C`, for which the result in test [1], in test [17], in [6], in test [18], in test [19] and in test [8] was inactive. Moreover, the call in test [9], in test [11], in [20], in test [13] and in test [15] was inactive. Also, the concentration at half-maximal activity (AC50) in [3] is 70.1 µM (active); in test [4], 70.5 µM (active); in test [10], 2.14 µM (active); in [12] it was 49.6 µM (active); in [16], 24.2 µM (active).

Regarding `CCOP(=O)(OCC)Oc1ccc([N+](=O)[O-])cc1`, the call in test [2], in test [3], in [17], in test [6], in test [18] and in test [7] was inactive. In addition, the compound was called inactive in test [19], in test [8], in [9], in test [10], in test [11] and in [20]. Also, the result in test [13], in test [14] and in test [15] was inactive.

For `CN(C)CCC#N`, the compound was called inactive in test [2], in test [3], in [17], in [4], in test [5] and in [18]. Moreover, the outcome in test [7], in test [19], in test [8], in test [9], in test [10] and in test [11] was inactive. Besides, the result in test [20], in test [12], in [13], in test [14], in [15] and in [16] was inactive.

On to `COC(=O)c1ccccc1S(=O)(=O)NC(=O)Nc1nc(C)cc(C)n1`, for which the compound was classed as inactive in [1], in test [17], in test [4], in [6], in test [7] and in test [19]. Moreover, the call in test [8], in [9], in [10], in [20] and in test [16] was inactive.

Regarding `CNC(=O)Oc1cc(C)c(SC)c(C)c1`, the result in [1], in test [2], in test [17], in test [4], in test [5] and in test [6] was inactive. Moreover, the result in test [19], in test [9] and in test [11] was inactive. Moreover, the AC50 is 36.4 µM (active) in test [18] and 30.2 µM (active) in test [20].

As for `CC1(C)[C@H](C(=O)O[C@H](C#N)c2cccc(Oc3ccccc3)c2)[C@@H]1C=C(Br)Br`, the compound was classed as inactive in test [1], in [2], in test [3], in test [4], in test [18] and in test [7]. Moreover, the result in test [9], in test [20], in test [12], in test [13], in test [14] and in [15] was inactive. The figures for the AC50 in test [10], in test [13] and in test [16] were 2.94 µM (active), 82.2 µM (active) and 72.7 µM (active), respectively.
